Test results taken from PubChem BioAssay (NCI).
About 83,000 compounds went through this panel and 20% of them were active in at least one assay; those are over-represented in the sample as a whole.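 Plates (96-well) were seeded with cells, treated with compound at one concentration, and incubated for 48 hours before percent growth was determined.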 Unmarked numbers belong to inactive results. Calls of active or inactive are those of the source. Rule for the calls: active = growth percent below 10; inactive = the rest.

Assays:
Test in all cases: NCI-60 one-dose screen, 48 h (100 = growth as untreated, 0 = no growth, -100 = all killed)
HCT-15 colon = conditions: 10 µM unless noted
HT29 colon = conditions: 10 µM unless noted
SNB-75 CNS = conditions: 10 µM unless noted
SNB-19 CNS = conditions: 10 µM unless noted
U251 CNS = conditions: 10 µM unless noted
PC-3 prostate = conditions: 10 µM unless noted
SK-MEL-5 melanoma = conditions: 10 µM unless noted
UACC-62 melanoma = conditions: 10 µM unless noted
LOX IMVI melanoma = conditions: 10 µM
SK-MEL-28 melanoma = conditions: 10 µM unless noted

SMILES	growth (HCT-15 colon)	growth (HT29 colon)	growth (SNB-75 CNS)	growth (SNB-19 CNS)	growth (U251 CNS)	growth (PC-3 prostate)	growth (SK-MEL-5 melanoma)	growth (UACC-62 melanoma)	growth (LOX IMVI melanoma)	growth (SK-MEL-28 melanoma)
COc1ccc(Br)c2c1C(=O)CC2	110%	106%	99.6%	108%	107%	96.6%	109%	90.4%	104%	135%
N#C/C(=C\c1ccc2c(c1)OCO2)c1ccccc1	49.4%	35.5%	76.2%	86.4%	55%	84.8%	54.6%	69.7%	78.3%	87.7%
CCOC(=O)N[C@H]1CCc2cc(OC)c(OC)c(OC)c2-c2ccc(SC)c(=O)cc21	7.82% (active)	7.57% (active)	44.3%	30.8%	17.1%	27.7%	-51.3% (active)	39.9%	22.4%	60.1%
COc1cc(-c2ccc(NC(=O)CC(C)=O)c(OC)c2)ccc1NC(=O)CC(C)=O	96.7%	107%	82.2%	101%	89.6%	95.1%	98.1%	102%	96.7%	111%
O=S(Cc1ccccc1)/C(=C/NC(=S)Nc1ccccc1)c1ccccc1 (stereo not given)	106%	104%	80.2%	110%	100%	95.4%	104%	103%	90.9%	106%
Oc1cccnc1CN1CCCC1	95.3%	108%	96.1%	104%	94.8%	89.7%	99.8%	102%	96.6%	107%
O=C(c1ccccc1)c1ccc(-c2ccc(O)cc2)cc1	57%	120%	43.5%	59.7%	37.3%	76.8%	23.6%	48.5%	73.4%	75.1%
CCOC(=O)Nc1nccs1	104%	100%	111%	111%	98.9%	97.7%	99.5%	99.7%	103%	111%
CCOC(=O)CO	115%	107%	94.1%	105%	110%	101%	107%	103%	107%	114%
NC(CO)(CO)c1ccccc1	97.2%	100%	88.7%	107%	97.3%	100%	97.9%	101%	101%	106%
CCNc1ccc2ccccc2c1N=Nc1ccc(N=Nc2ccccc2)cc1	104%	112%	100%	112%	109%	87.1%	87.5%	72.6%	93.1%	120%
O=C(O)C1CCCN1C(=O)OCc1ccccc1 (stereo not given)	108%	97.6%	81.6%	104%	108%	108%	104%	109%	88.4%	105%
CCOC(=O)CNC(=O)Sc1ccc(C(C)(C)C)cc1	94.3%	114%	75.7%	103%	83.5%	106%	107%	91%	83.9%	113%
CCCC(=O)c1cccs1	100%	98%	88.5%	101%	110%	89.2%	105%	95.1%	95.9%	107%
O=S(Cc1ccccc1)/C(=C/NC(=S)Nc1cc(Cl)ccc1Cl)c1ccccc1 (stereo not given)	107%	97.4%	89.9%	104%	101%	94.1%	102%	98.6%	94.3%	109%
N#Cc1ccc2nc[nH]c2c1	106%	112%	95.5%	111%	101%	105%	102%	105%	101%	108%
CCOP(=O)(OCC)/C(=C\N1C(=O)CC(=O)NC1=S)C(=O)OC	102%	111%	90.2%	98.6%	94.7%	97.8%	99%	98.6%	98.6%	107%
CC(=O)NNC(=S)/N=C\C(C(=O)c1ccccc1)=C(/O)c1ccccc1	98.7%	93.8%	86.3%	105%	99.5%	93%	101%	101%	94%	106%
Cc1ccc(Cc2ccc(C)cc2)cc1	101%	105%	101%	109%	101%	100%	101%	104%	99.4%	107%
C/C(Cc1ccccc1)=N\O	96.9%	101%	115%	108%	104%	88.4%	99.4%	106%	119%	111%
O=Cc1c(O)c2ccccc2[nH]c1=O	95.2%	116%	77.9%	104%	94.3%	94.4%	95.1%	87.9%	98.5%	107%
O=C1NC(=O)/C(=C\c2ccncc2)N1	98.7%	99.7%	92%	101%	100%	96.3%	97.2%	95.8%	100%	101%
CC(=O)C1C(=O)C(=O)N(c2cccc([N+](=O)[O-])c2)C1=O (stereo not given)	102%	105%	93.9%	104%	97.3%	98.2%	107%	100%	105%	107%
Cc1ccc(NC(=O)c2ccccc2Cl)cc1	95.3%	107%	95.3%	99%	118%	89.6%	107%	98.6%	101%	108%
O=C(Nc1ccc([N+](=O)[O-])cc1)C(=O)Nc1ccc([N+](=O)[O-])cc1	101%	91.5%	116%	99.6%	81.2%	90.5%	100%	97%	94.9%	115%
COc1c(CNC(=O)CCl)cc2[nH]c(C)cc2c1CNC(=O)CCl	70.5%	38.3%	69.6%	83.5%	10.3%	67.9%	44.1%	30.6%	34%	63.2%
CC(C)(CC(=O)O)CC(=O)O	105%	101%	90.2%	99.2%	109%	101%	97.7%	98.7%	104%	99.2%
CCCCCCCCNC(=O)C(C)C	106%	95.5%	91.2%	101%	101%	94.9%	103%	96%	98%	101%
CCOC(=N)CC(=O)Nc1cccc(C)c1Cl	100%	116%	86%	109%	103%	93.6%	94.9%	93.9%	93%	105%
CSc1nsc(N)n1	95.5%	95.1%	87.4%	96%	94.9%	93.6%	101%	93.1%	98.2%	106%
